Compounds without any hit were thinned out: in the full panel of roughly 83,000, 20% have a hit.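 A percent growth of 40 corresponds to 60% growth inhibition; 0 means no net growth; -100 means all cells died. Active threshold: below 10.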 A number with no mark means an inactive call. Activity calls are given as the source filed them.
Tests used:
Experiment in all cases: NCI-60 one-dose screen, 48 h (100 = growth as untreated, 0 = no growth, -100 = all killed)
Conditions in all cases: 10 µM
[1] = system: SN12C renal
[2] = system: UO-31 renal
[3] = system: TK-10 renal
[4] = system: CAKI-1 renal
[5] = system: A498 renal
[6] = system: CCRF-CEM leukemia
[7] = system: MOLT-4 leukemia
[8] = system: SR leukemia
[9] = system: ACHN renal

| Compound | growth [1] | growth [2] | growth [3] | growth [4] | growth [5] | growth [6] | growth [7] | growth [8] | growth [9] |
| --- | --- | --- | --- | --- | --- | --- | --- | --- | --- |
| CC/C(=C(/c1ccc(OCCN(C)C)cc1)c1ccc(OC(=O)CCC(=O)c2c(C)[nH]c(/C=C3\N=C(c4ccc[nH]4)C=C3OC)c2C)cc1)c1ccccc1 | 35.9% | 5.9% (active) | 21.7% | 18.8% | 50.3% | 6.12% (active) | 3.77% (active) | -21% (active) | – |
| COc1cccc(Cn2c(-c3nonc3N)nc3ccccc32)c1 | 43.8% | 33.2% | 31.7% | – | -19.3% (active) | 9.82% (active) | 25.6% | -5.32% (active) | 46.6% |
| CCCCCCCC(C)NCCO (stereo unspecified) | 112% | 80.8% | 105% | 97.1% | 104% | – | 99.6% | 108% | – |
| CCCCCCCNc1nc(C=O)ncc1-c1ccc(C(F)(F)F)cc1 | 101% | 63.1% | 97% | 98.4% | 86.2% | 83.9% | 86.5% | -2.53% (active) | – |
| COc1cc2cc3c(nc2cc1OC)CCN3Cc1ccc(NC(=O)c2ccc(Cl)c(C(F)(F)F)c2)cc1 | 91.3% | 71.9% | 131% | – | 130% | 91% | 56.8% | 70.6% | 84.7% |
| C[C@]12CC[C@@H]3c4ccc(O)cc4C[C@@H](O)[C@H]3[C@@H]1CC[C@@H]2O | 100% | 86.5% | 111% | 87.6% | 79.6% | 103% | 109% | 91.4% | – |
| C#Cc1ccc(-n2c(/C=C/c3ccc(O)cc3)nc3ncccc3c2=O)cc1 | 75.9% | 34.3% | 93.7% | – | -1.24% (active) | 85.7% | 101% | 18.1% | 49.8% |
| O=C(Nc1cccc(-n2cc(-c3ccncc3)c(-c3ccc(O)c(Cl)c3)n2)c1)Nc1ccc(Cl)c(Cl)c1 | 17% | -11.3% (active) | 16.7% | -21.1% (active) | 23.2% | 0.782% (active) | -10% (active) | – | – |
| CN(Cc1ccccc1)Cc1ccc([N+](=O)[O-])cc1I | 99.9% | 88.4% | 106% | – | 81.4% | – | 91.1% | 67.2% | 101% |
| O=C(Nc1cccc(-n2cc(-c3ccncc3)c(-c3ccc(O)c(Cl)c3)n2)c1)c1ccc(N2CCOCC2)c(C(F)(F)F)c1 | 57.5% | 13.1% | 73.4% | 26.5% | 71.7% | 20.2% | 40.2% | 18% | – |
| CN(CCc1ccccn1)c1ccccc1 | 104% | 97.9% | 104% | – | 109% | -0.411% (active) | 59.9% | 87.5% | 102% |
| C[C@@H]1C=C2C(=O)O[C@@H]3CC[C@H](C1)[C@]23O | 81% | 63.4% | 75.8% | – | 129% | 18.6% | 62.8% | – | 72.3% |
| CCCCCCN1CCN(Cc2ccc(N(CC)CC)cc2)C(=O)C1=O | 50.8% | 34.8% | 25.4% | – | -4.48% (active) | 9.18% (active) | 19.1% | 3.37% (active) | 52.4% |
| O=C1NC(=O)N(Cc2ccccc2)CC1Br (stereo unspecified) | 56.3% | 77.6% | 86.3% | – | 129% | 13% | 57.7% | 19.7% | 70.5% |
| CC(C)(Cl)CCC1=C(Cl)C(=O)c2ccccc2C1=O | 79.9% | 36.5% | 124% | – | 27.4% | -33.9% (active) | -16.2% (active) | -25.3% (active) | 26.3% |
| O=C1Nc2ccc(Cl)cc2/C1=C\c1c(-c2ccc(Cl)cc2)nc2sc(C3CC3)nn12 | 75.7% | 63.7% | 52.9% | – | 14.9% | 93.6% | – | 44.2% | 44.4% |
| O=C1/C(=C\c2ccc(Br)cc2)CN(C(=O)c2ccccc2F)C/C1=C\c1ccc(Br)cc1 | 14.4% | -53.6% (active) | 55.2% | – | 74.9% | -10.4% (active) | 4.49% (active) | -27.4% (active) | 32.3% |

| Compound | growth [1] | growth [2] | growth [3] | growth [4] | growth [5] | growth [6] | growth [7] | growth [8] | growth [9] |
| --- | --- | --- | --- | --- | --- | --- | --- | --- | --- |
| COc1ccc(-c2nc(-c3nc4cc(Cl)c(Cl)cc4[nH]3)c3ccccn23)cc1 | 81.8% | 36% | 2.57% (active) | 43.5% | 41.5% | 79.1% | 77.3% | 45.6% | – |
| COc1ccc(-c2nn(-c3cccc(NC(=O)c4ccc5c(c4)OCCO5)c3)cc2-c2ccncc2)cc1Cl | 51.6% | 16% | 36.2% | – | -19.3% (active) | 7.54% (active) | 11.3% | -9.34% (active) | 41.4% |
| N=C(N)c1ccc(-c2ccc(-c3ccco3)o2)cc1 | 69.3% | 55% | 109% | – | 33.3% | 60.7% | 31.3% | -17.8% (active) | 79.4% |
| O=[N+]([O-])c1ccc(N/N=C/c2cccc3ccccc23)nc1 | 103% | 86.9% | 100% | – | 106% | 14.9% | 57.3% | 79.4% | 91.8% |
| COc1cc(Nc2ccnc(NCCCNc3ccnc4cc(Cl)ccc34)n2)cc(OC)c1 | 22.6% | -74.8% (active) | -63.4% (active) | – | 14.9% | -5.06% (active) | -39.6% (active) | -21.6% (active) | -58.1% (active) |
| O=C(Nc1ccccc1)Nc1cccc(-n2cc(-c3ccncc3)c(-c3ccc(O)c(Cl)c3)n2)c1 | 59.1% | 26.9% | 88.8% | 30.1% | 82.5% | 29.9% | 38.3% | 11.9% | – |
| c1ccc(CO[C@H]2CO[C@H]3[C@@H]2OC[C@H]3OCc2ccccc2)cc1 | 102% | 72.1% | 101% | – | 110% | 99.2% | 95.2% | 94.6% | 101% |
| Cn1c([N+](=O)[O-])cnc1/C=C1\Oc2cc(Cl)ccc2C1=O | -15.1% (active) | -35.2% (active) | -24.4% (active) | – | 57.4% | -0.667% (active) | – | 8.29% (active) | 6.42% (active) |
| O=C(CCCCC(=O)Nc1ccc2c(c1)/C(=C/c1ccc[nH]1)C(=O)N2)NO | 93.1% | 83.6% | 86% | – | 50.8% | 32.4% | 60.8% | 45.4% | 101% |
| COc1ccc(C2=Nc3c(C)nn(-c4ccccc4)c3NC(c3ccc(Oc4ccnc5cc(Cl)ccc45)c(OC)c3)C2)cc1 (stereo unspecified) | 72.5% | 53% | 129% | 70.8% | 54.2% | 71.2% | 51.4% | -0.699% (active) | – |
| COc1ccc(C(=O)/C=C/c2cc(-c3cc(OC)c(OC)c(OC)c3)n[nH]2)cc1 | 25.1% | 5.28% (active) | – | 4.76% (active) | 62.2% | -35.9% (active) | 3.23% (active) | -39.7% (active) | 58.6% |
| CC(=O)c1nc2ccccc2n1CCNC(N)=O | 89.6% | 78.8% | – | 105% | 78.8% | 68.3% | 77.2% | 43.5% | 91.3% |
| COc1ccccc1CNCCCN1C(=O)c2ccc3c4c(ccc(c24)C1=O)C(=O)N(CCCN)C3=O | -89% (active) | – | -3.35% (active) | 31.3% | -0.046% (active) | -10.4% (active) | – | 5.24% (active) | 2.62% (active) |
| COc1cc(-c2nc(Nc3nc4ccccc4s3)[nH]c(=O)c2C#N)cc(OC)c1O | 102% | – | 112% | 113% | 103% | 103% | 94.7% | 108% | 102% |
| Nc1nc(-c2ccccc2Cl)cc(-c2ccc(Cl)cc2Cl)n1 | 79.6% | 62.5% | – | 68% | 53.7% | 57.5% | 52.6% | – | 86% |
| CSc1nc(=O)n(Cc2ccc(F)cc2)c(=O)n1Cc1ccc(C)cc1 | 96.3% | 80.1% | – | 84.9% | 106% | 98.5% | 92.4% | 84.4% | 101% |

Source: PubChem BioAssay (NCI)
